Results as given in PubChem BioAssay AID1053144 (Broad Institute, 2014).
Screen size: about 3,400 compounds; about 160 (4.7%) were called active.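 How the source made its calls: active means fitted curve reaches 30% activation at a concentration no higher than the top valid tested dose, luminescence rising; inconclusive means no clear call, values can overlap the other calls; inactive means signal moving opposite to the expected increase, plus the rest.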 The list is a sample of the results. Measured potencies and affinities stand elsewhere.

assay: TCF/LEF reporter activation in neural progenitors – cell-based, iPS-derived NPC, luciferase, Wnt3a, cherry-pick, dose response (AID 1053144); conditions: Wnt3a EC25, 24 h; series mostly up to 26 µM; activation: at the top concentration;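 further: Wnt3a stimulus is conditioned medium from Wnt3a-transfected mouse L cells at 5% in well; 0% = neutral control wells and 100% = CHIR-99021 positive control wells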

activation, inactive:
Cc1ccc(NC(=O)c2csc3c2CCCC3)cc1 8.16%
CCOc1ccc(NC(=O)c2csc3c2CCCC3)cc1 12.5%
CCOc1ccc(NC(=O)c2ccc3c(c2)N(C)CCS3)cc1 1.57%
O=C(CSc1ccsc1[N+](=O)[O-])NCc1ccco1 10.5%
COc1ccccc1Nc1ncnc2c1cnn2-c1cccc(C)c1 6.78%
CC(C)Nc1ncnc2c1cnn2-c1ccccc1 3.91%
Cc1ccc(OCC(=O)Nc2ccccc2F)cc1C 9.3%
c1ccc(CNc2ncnc3c2oc2ccccc23)nc1 13.2%
c1ccc2c(c1)oc1c(NCC3CCCO3)ncnc12 (centres undefined) 16.6%
CCOC(=O)N/N=C\c1ccccc1OC/C=C/c1ccccc1 2.48%
O=C(/C=C/Nc1cccc(O)c1)c1ccccc1 -2.82%
COc1ccc(C(=O)Nc2ccccc2C(=O)NCc2ccco2)cc1OC 1.33%
O=C(Nc1cccc([N+](=O)[O-])c1)c1ccc2c(c1)OCCO2 9.15%
CC(=O)Nc1cccc(NC(=O)c2ccc(C)c([N+](=O)[O-])c2)c1 1.38%
COc1ccc(-c2ccc(NC(=O)c3ccc(Br)o3)cc2)nn1 17%
Cc1ccc(/C(=N/Nc2ncnc3ccccc23)C(=O)O)cc1 11.8%
Cc1cccc(Nc2ncnc3ccccc23)c1 0.509%
Cc1ccc(C(=O)Nc2cc3c(oc2=O)CCCC3=O)cc1 9.54%
Cn1nnc2cc(C(=O)Nc3ccc4ccccc4c3)ccc21 16.4%
CCOc1ccc(C2C=C(c3ccccc3)Nc3nnnn32)cc1 (centres undefined) 2.97%
CCOc1ccc(-n2c(COc3ccc(C)cc3)nnc2SCC(N)=O)cc1 14.3%
COc1ccc(C(=Cc2ccccc2[N+](=O)[O-])C(=O)O)cc1 11.6%
O=C(Nc1ccc(NC(=O)C2CC2)cn1)c1ccccc1Cl 5.17%
O=C(Nc1ccc(NC(=O)c2cccs2)cn1)c1ccccc1 5.59%
COc1cc(NC(=O)c2cccs2)ccc1NC(=O)c1ccco1 11.8%
O=C(Nc1ccc(F)cc1)c1cc(-c2ccccc2)no1 6.64%
O=C(NCC1CCCO1)c1cc(-c2ccc(Cl)cc2Cl)on1 (centres undefined) 12.2%
Cc1cc([N+](=O)[O-])ccc1NC(=O)/C=C/c1cccs1 10.2%
COc1ccc2[nH]c3c(NCCCOC(C)C)ncnc3c2c1 13.2%
O=C(CNc1ccc2ccccc2c1)N/N=C/c1ccc(OC(=O)/C=C/c2ccco2)cc1 23.3% [at 12 µM]
CCN(C(=O)C=Cc1ccco1)c1ccccc1 4.04%
Cc1ccccc1Cn1nnc(-c2cccc(C(=O)O)c2)n1 4.93%
COc1ccc(S(=O)(=O)n2ccc(-c3cnc(-c4ccccc4)s3)n2)cc1 4.09%
Cc1cccc(Nc2nc(-c3ccc(F)c(C)c3)cs2)n1 4.46%
